Experimental data reported in PubChem BioAssay (EPA / NIEHS).
More than one record can exist for a structure, and the calls need not agree. Active and inactive are the calls of the source. The calls were made as follows: active = hit-call score of the fitted dose curve at least 0.9, where 1 is the maximum; inactive = score below 0.9.

Experiments:
[1] = ATG_GLI_CIS: Attagene CIS-FACTORIAL HepG2 Assay for human Zinc Finger Protein GLI1 (AID 2282945); settings: HepG2, Attagene cis-factorial reporter mRNA, GLI element; actives raise or lower the signal
Method in brief: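 Transiently transfected HepG2 cells report endogenous transcription factor activity via cis-element-driven reporter units. After 24 h compound exposure, reporter mRNA was measured by RT-PCR with capillary electrophoresis; bidirectional fitting against DMSO baseline.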

[2] = ATG_GRE_CIS: Attagene CIS-FACTORIAL HepG2 Assay for human Glucocorticoid Response Elements (GRE) (AID 2282947); settings: HepG2 GRE cis-reporter, Attagene multiplex mRNA; actives raise or lower the signal
Method in brief: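 Endogenous transcription factor activity is read through cis-element reporter constructs transiently transfected into HepG2 cells. After 24 h treatment, labelled RT-PCR products are resolved by capillary electrophoresis; DMSO sets baseline for bidirectional curve fitting.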

[3] = ATG_ISRE_CIS: Attagene CIS-FACTORIAL HepG2 Assay for human Interferon Regulatory Factor 1 (IRF1) binding to an Interferon-Stimulated Response Element (ISRE) (AID 2282948); settings: HepG2 ISRE cis-reporter (Attagene), mRNA transcription readout; actives raise or lower the signal
Method in brief: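 Quantitation relies on labelled RT-PCR fragments separated by capillary electrophoresis. Human HepG2 cells bearing cis-promoter reporter constructs were treated 24 h; DMSO served as baseline for bidirectional fitting.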

[4] = ATG_M_32_CIS: Attagene CIS-FACTORIAL HepG2 Assay for M32 Transcription Factor (Internal Marker) (AID 2282949); settings: HepG2 Attagene cis-factorial M32 reporter, mRNA; actives raise or lower the signal;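 also: background control marker of the multiplexed CIS panel rather than a real target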
Method in brief: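 Internal background marker read-out: RT-PCR/capillary electrophoresis fluorescence of reporter transcripts from transiently transfected HepG2 cells after 24 h chemical exposure. Activity fitted bidirectionally relative to DMSO negative control.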

[5] = target: Hypoxia-inducible factor 1-alpha (Homo sapiens) (UniProt Q16665); test: ATG_HIF1a_CIS: Attagene CIS-FACTORIAL HepG2 Assay for human Hypoxia Inducible Factor 1 (HIF1A) (AID 2282951); settings: HepG2 Attagene cis-factorial HIF1a reporter transcription; actives raise or lower the signal
Method in brief: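 Activity is fitted in both directions relative to DMSO. Reporter transcripts are read by RT-PCR, fluorescent primer extension and capillary electrophoresis after 24 h chemical treatment. The cells are HepG2 carrying transiently transfected cis-element-driven reporter units responding to endogenous factors.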

[6] = target: Hepatocyte nuclear factor 6 (Homo sapiens) (UniProt Q9UBC0); test: ATG_HNF6_CIS: Attagene CIS-FACTORIAL HepG2 Assay for human Hepatocyte Nuclear Factor 6 (HNF6) (AID 2282952); settings: HepG2 Attagene cis-factorial HNF6 reporter transcription; actives raise or lower the signal
Method in brief: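 Multiplexed mRNA reporter assay in transfected HepG2; 24 h dosing; RT-PCR plus capillary electrophoresis fluorescence; DMSO-referenced bidirectional curve fitting.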

[7] = ATG_MRE_CIS: Attagene CIS-FACTORIAL HepG2 Assay for human Metal Responsive Element (MRE) (AID 2282954); settings: HepG2 MRE cis-reporter transcription, Attagene multiplex; actives raise or lower the signal
Method in brief: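 Fluorescent reporter fragments separated by capillary electrophoresis give mRNA induction for the MRE unit after 24 h treatment of transfected HepG2 cells. Endogenous transcription-factor activity is read; DMSO serves as negative control and baseline.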

[8] = target: Paired box protein Pax-6 (Homo sapiens) (UniProt P26367); test: ATG_Pax6_CIS: Attagene CIS-FACTORIAL HepG2 Assay for human Paired Box 6 (PAX6) (AID 2282956); settings: HepG2 CIS-FACTORIAL PAX6 reporter transcription, RNA readout; actives raise or lower the signal
Method in brief: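 After twenty-four hours of chemical exposure, transfected HepG2 cells are harvested for RNA. Cis-promoter reporter transcripts are amplified, fluorescently labelled and sized by capillary electrophoresis, with gain and loss of signal scored against DMSO.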

[9] = ATG_PXRE_CIS: Attagene CIS-FACTORIAL HepG2 Assay for human Pregnane X Receptor Element (PXRE) (AID 2282957); settings: HepG2 Attagene CIS-FACTORIAL PXRE reporter, mRNA; actives raise or lower the signal
Method in brief: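 Cells: HepG2, transiently transfected reporter units under cis promoter control. Exposure: 24 h. Detection: reporter mRNA via RT-PCR/CE fluorescence; bidirectional fitting, DMSO-referenced.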

[10] = ATG_Sox_CIS: Attagene CIS-FACTORIAL HepG2 Assay for human SRY-box transcription factor (SOX) (AID 2282960); settings: HepG2 Attagene cis-factorial SOX reporter, mRNA; actives raise or lower the signal
Method in brief: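 Reporter transcripts, measured by RT-PCR and capillary electrophoresis of labelled fragments, report endogenous SOX transcription factor activity. Transiently transfected human HepG2 cells receive chemical for 24 h; changes in either direction are fitted relative to DMSO.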

[11] = target: Transcription factor Sp1 (Homo sapiens) (UniProt P08047); test: ATG_Sp1_CIS: Attagene CIS-FACTORIAL HepG2 Assay for human Specificity Protein 1 (Sp1) (AID 2282961); settings: HepG2 Sp1 cis-reporter transcription, actives raise or lower the signal
Method in brief: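 Read-out is reporter transcript level, measured by RT-PCR and fluorescent capillary electrophoresis after 24 h chemical treatment. System: transiently transfected HepG2 cells reporting endogenous transcription factor activity; gain or loss fitted against DMSO baseline.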

[12] = ATG_SREBP_CIS: Attagene CIS-FACTORIAL HepG2 Assay for human Sterol Regulatory Element Binding (SREBP) (AID 2282962); settings: HepG2 Attagene cis-factorial SREBP reporter, mRNA; actives raise or lower the signal
Method in brief: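 Twenty-four hours after chemical dosing of transfected HepG2 cultures, reporter RNA was converted to cDNA, amplified, end-labelled with 6-FAM and resolved by capillary electrophoresis. Responses were fitted relative to DMSO.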

[13] = target: Signal transducer and activator of transcription 3 (Homo sapiens) (UniProt P40763); test: ATG_STAT3_CIS: Attagene CIS-FACTORIAL HepG2 Assay for human Signal Transducer and Activator of Transcription 3 (STAT3) (AID 2282963); settings: HepG2, Attagene cis-factorial STAT3 reporter transcription; actives raise or lower the signal
Method in brief: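 Values derive from bidirectional fits relative to DMSO of reporter mRNA levels, measured by RT-PCR with capillary electrophoresis, in HepG2 cells carrying transiently transfected cis-regulated reporter units and exposed 24 h.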

[14] = ATG_TA_CIS: Attagene CIS-FACTORIAL HepG2 Assay for human TA Basal Promoter (AID 2282964); settings: HepG2 Attagene CIS-factorial TA basal promoter reporter; actives raise or lower the signal
Method in brief: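 Transfected HepG2, 24 h compound exposure; RNA → RT-PCR → FAM primer extension → HpaI cut → CE fluorescence. Gain/loss-of-signal fitted against DMSO negative control. Background-control readout.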

[15] = ATG_M_06_CIS: Attagene CIS-FACTORIAL HepG2 Assay for M06 Transcription Factor (Internal Marker) (AID 2282950); settings: HepG2 Attagene CIS-FACTORIAL M06 internal marker reporter; actives raise or lower the signal
Method in brief: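 Terse: HepG2, transient MRTU transfection (FuGene 6), 24 h dosing; total RNA, oligo(dT) RT, PCR, FAM label, HpaI cut, capillary electrophoresis; bidirectional fit vs DMSO baseline; background-control endpoint.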

[16] = target: Heat shock factor protein 1 (Homo sapiens) (UniProt Q00613); test: ATG_HSE_CIS: Attagene CIS-FACTORIAL HepG2 Assay for human Heat Shock Transcription Factor 1 (HSE) (AID 2282953); settings: HepG2 HSE cis-reporter, Attagene RNA transcription; actives raise or lower the signal
Method in brief: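 Read-out: fluorescence of reporter-specific RT-PCR fragments separated by capillary electrophoresis. HepG2 carrying transfected cis-element reporter units; 24 h dosing; activity fitted in both directions relative to DMSO baseline.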

[17] = ATG_PPRE_CIS: Attagene CIS-FACTORIAL HepG2 Assay for human Peroxisome Proliferator-activated Response Element (PPRE) (AID 2282958); settings: HepG2 PPRE cis-element reporter, Attagene transcription factor profiling; actives raise or lower the signal
Method in brief: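 Endogenous PPRE-driven transcription is measured in HepG2 cells carrying transfected multi-reporter constructs. Reporter transcripts are quantified by RT-PCR, HpaI digestion and capillary electrophoresis 24 h after dosing. DMSO baseline, bidirectional fit.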

[18] = ATG_RORE_CIS: Attagene CIS-FACTORIAL HepG2 Assay for human RAR-related Orphan Receptor Element (RORE) (AID 2282959); settings: HepG2 Attagene cis-factorial RORE reporter, mRNA; actives raise or lower the signal
Method in brief: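 RORE reporter transcripts reflecting endogenous factor activity were read after 24 h compound exposure of transfected HepG2 cells, using reverse transcription, PCR, fluorescent labelling and capillary electrophoresis sizing. Gain or loss fitted against DMSO.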

[19] = target: Bile acid receptor (Homo sapiens) (UniProt Q96RI1); test: ATG_IR1_CIS: Attagene CIS-FACTORIAL HepG2 Assay for human Nuclear Receptor Subfamily 1 Group H Member 4 (NR1H4), IR1 submotif (AID 2282946); settings: IR1 reporter transcription, actives raise or lower the signal
Method in brief: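 HepG2 cells transiently transfected with multiple cis-promoter-driven reporter units to measure endogenous transcription factor activity; 24 h exposure. Reporter mRNA read by RT-PCR, FAM labelling, HpaI digestion and capillary electrophoresis. Bidirectional fit versus DMSO.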

[20] = ATG_PBREM_CIS: Attagene CIS-FACTORIAL HepG2 Assay for human Phenobarbital-responsive Enhancer Module (PBREM) (AID 2282955); settings: HepG2 PBREM cis-reporter, Attagene multiplexed transcription; actives raise or lower the signal
Method in brief: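 Endogenous transcription factor activity was read from reporter transcripts in transiently transfected human HepG2 liver cells after 24 h dosing. RT-PCR products were fluorescently labelled, HpaI-cut and sized by capillary electrophoresis; activity fitted bidirectionally against DMSO baseline.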

Measured: AC50

Sequence of Heat shock factor protein 1 (Homo sapiens) (Q00613 whole entry, looked up, the tested form may be a part): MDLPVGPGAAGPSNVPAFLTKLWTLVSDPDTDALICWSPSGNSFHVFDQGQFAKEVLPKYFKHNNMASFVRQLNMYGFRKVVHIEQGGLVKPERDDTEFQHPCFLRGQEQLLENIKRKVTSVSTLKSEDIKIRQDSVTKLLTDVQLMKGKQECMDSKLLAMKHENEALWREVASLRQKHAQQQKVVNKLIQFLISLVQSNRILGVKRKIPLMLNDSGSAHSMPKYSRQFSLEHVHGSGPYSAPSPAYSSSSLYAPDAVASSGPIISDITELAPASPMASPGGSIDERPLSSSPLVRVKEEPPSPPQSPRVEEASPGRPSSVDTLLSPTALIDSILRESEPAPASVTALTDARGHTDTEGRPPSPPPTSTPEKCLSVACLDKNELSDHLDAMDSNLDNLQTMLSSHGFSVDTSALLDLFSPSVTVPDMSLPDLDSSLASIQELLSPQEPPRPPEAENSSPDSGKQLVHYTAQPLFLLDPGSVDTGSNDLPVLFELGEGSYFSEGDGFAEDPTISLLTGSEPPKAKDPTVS
Sequence of Signal transducer and activator of transcription 3 (Homo sapiens) (P40763 whole entry, looked up): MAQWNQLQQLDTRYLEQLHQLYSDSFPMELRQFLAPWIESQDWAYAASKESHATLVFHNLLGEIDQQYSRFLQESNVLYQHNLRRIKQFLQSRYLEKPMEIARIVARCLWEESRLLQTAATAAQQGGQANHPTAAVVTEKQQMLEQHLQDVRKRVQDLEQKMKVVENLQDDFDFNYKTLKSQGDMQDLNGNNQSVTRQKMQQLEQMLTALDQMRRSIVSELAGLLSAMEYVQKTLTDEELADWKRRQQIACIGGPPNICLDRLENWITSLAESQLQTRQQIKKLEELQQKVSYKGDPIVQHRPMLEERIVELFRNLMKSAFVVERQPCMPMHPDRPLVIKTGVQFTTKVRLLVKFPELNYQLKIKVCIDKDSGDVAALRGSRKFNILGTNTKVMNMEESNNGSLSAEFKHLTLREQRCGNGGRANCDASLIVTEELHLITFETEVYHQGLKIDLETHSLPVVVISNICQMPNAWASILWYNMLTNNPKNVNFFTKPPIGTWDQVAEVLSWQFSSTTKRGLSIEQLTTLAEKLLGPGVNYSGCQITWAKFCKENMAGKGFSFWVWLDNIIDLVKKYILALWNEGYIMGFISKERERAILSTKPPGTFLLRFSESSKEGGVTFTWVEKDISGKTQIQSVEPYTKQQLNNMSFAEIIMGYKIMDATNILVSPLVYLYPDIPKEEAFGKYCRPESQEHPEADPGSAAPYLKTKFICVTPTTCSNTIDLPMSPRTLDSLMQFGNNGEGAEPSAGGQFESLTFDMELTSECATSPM
Sequence of Paired box protein Pax-6 (Homo sapiens) (P26367 whole entry, looked up): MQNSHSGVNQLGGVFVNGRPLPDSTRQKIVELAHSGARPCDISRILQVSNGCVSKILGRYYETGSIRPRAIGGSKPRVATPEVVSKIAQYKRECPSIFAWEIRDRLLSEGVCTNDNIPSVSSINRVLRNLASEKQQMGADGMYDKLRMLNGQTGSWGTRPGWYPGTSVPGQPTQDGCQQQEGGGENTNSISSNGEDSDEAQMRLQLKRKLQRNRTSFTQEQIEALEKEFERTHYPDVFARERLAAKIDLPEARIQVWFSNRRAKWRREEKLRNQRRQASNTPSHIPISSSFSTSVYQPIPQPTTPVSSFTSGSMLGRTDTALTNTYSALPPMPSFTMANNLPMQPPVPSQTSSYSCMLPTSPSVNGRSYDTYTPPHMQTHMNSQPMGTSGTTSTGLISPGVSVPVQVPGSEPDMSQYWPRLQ
Sequence of Hepatocyte nuclear factor 6 (Homo sapiens) (Q9UBC0 whole entry, looked up): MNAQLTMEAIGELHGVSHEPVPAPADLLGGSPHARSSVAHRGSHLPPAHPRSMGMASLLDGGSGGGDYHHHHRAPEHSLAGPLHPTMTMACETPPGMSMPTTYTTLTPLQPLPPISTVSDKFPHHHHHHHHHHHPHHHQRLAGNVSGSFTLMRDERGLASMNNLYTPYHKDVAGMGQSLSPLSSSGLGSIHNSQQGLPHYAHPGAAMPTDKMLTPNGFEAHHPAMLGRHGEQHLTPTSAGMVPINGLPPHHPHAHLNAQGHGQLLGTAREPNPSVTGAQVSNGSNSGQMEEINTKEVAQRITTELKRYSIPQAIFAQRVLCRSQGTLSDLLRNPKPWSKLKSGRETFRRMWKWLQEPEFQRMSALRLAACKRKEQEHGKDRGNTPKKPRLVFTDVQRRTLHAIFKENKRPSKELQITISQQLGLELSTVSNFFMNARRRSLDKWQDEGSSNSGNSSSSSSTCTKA
Sequence of Hypoxia-inducible factor 1-alpha (Homo sapiens) (Q16665 whole entry, looked up): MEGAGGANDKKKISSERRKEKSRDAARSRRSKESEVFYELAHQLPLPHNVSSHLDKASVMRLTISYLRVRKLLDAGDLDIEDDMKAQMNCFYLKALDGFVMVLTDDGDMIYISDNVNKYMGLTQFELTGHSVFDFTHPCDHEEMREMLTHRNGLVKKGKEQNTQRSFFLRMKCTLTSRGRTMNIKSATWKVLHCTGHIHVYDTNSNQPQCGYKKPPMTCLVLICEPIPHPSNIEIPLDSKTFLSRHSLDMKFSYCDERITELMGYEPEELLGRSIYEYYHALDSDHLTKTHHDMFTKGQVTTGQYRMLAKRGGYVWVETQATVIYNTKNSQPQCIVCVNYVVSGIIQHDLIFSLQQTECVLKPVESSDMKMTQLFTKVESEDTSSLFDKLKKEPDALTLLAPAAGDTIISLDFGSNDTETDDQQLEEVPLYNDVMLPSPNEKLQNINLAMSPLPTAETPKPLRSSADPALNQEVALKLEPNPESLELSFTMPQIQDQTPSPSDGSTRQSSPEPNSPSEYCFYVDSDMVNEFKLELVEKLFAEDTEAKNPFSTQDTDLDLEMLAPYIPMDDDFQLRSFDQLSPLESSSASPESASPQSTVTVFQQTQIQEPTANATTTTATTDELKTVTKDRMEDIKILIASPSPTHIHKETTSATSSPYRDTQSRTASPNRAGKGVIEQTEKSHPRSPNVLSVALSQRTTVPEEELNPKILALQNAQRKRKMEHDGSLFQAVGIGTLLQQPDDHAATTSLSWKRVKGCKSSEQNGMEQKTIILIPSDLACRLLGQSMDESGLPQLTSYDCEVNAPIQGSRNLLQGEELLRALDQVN
Sequence of Bile acid receptor (Homo sapiens) (Q96RI1 whole entry, looked up): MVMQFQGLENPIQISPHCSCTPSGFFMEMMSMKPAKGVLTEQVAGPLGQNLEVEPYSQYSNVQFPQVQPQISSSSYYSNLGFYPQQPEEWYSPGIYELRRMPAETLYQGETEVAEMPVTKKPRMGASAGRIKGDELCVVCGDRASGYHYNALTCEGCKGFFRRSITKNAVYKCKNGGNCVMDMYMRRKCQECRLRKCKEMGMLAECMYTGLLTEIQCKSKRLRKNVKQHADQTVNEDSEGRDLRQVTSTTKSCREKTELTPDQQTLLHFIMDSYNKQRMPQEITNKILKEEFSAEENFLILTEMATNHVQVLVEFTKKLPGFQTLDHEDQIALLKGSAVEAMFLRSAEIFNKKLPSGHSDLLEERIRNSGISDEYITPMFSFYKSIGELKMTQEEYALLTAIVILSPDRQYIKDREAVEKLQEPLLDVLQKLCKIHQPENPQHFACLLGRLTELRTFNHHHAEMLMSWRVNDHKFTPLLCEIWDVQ
Sequence of Transcription factor Sp1 (Homo sapiens) (P08047 whole entry, looked up): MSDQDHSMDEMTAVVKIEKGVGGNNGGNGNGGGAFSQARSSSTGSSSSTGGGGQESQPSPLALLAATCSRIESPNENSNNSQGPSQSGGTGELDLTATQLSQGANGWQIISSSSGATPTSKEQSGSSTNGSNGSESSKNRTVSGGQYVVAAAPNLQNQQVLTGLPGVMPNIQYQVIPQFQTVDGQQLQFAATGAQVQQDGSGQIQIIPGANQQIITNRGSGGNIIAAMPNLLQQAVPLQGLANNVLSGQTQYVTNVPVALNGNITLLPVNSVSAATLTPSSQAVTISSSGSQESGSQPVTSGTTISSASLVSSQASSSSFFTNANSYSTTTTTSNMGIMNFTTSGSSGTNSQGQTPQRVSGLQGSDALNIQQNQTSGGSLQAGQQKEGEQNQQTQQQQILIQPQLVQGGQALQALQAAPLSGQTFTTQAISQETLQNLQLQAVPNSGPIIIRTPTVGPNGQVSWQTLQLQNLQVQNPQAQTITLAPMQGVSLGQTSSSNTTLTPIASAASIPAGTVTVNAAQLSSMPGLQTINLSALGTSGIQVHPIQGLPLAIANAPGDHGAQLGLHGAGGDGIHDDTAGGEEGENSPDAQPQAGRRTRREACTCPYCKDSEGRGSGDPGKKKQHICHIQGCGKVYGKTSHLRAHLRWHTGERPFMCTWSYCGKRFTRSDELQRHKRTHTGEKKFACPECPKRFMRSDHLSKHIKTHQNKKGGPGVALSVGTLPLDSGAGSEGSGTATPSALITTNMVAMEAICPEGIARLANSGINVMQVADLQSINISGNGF

COCC(C)O (stereo not given)
not listed: [15] | [16] | [17] | [18] | [19] | [20]
inactive: all other assays above

C[C@@H]1C[C@H]2[C@@H]3CCC4=CC(=O)C=C[C@]4(C)[C@@]3(F)[C@@H](O)C[C@]2(C)[C@@]1(O)C(=O)COP(=O)(O)O
inactive: [1] | [3] | [4] | [15] | [5] | [6] | [16] | [7] | [8] | [9] | [17] | [18] | [10] | [11] | [12] | [13] | [14]
active: [2] 77.6 nM [middle of 4 runs] | [9] 25.9 µM

CC(O)C(=O)O (stereo not given)
not listed: [2] | [8] | [17]
inactive: all other assays above
